ELG1 DNA repair: qHTS screen for small molecules that inhibit ELG1-dependent DNA repair in human embryonic kidney (HEK293T) cells expressing luciferase-tagged ELG1; HEK293T ELG1-luciferase reporter, luminescence, 16 h; DNA damage induced by 5-fluorouridine; Potency, µM (doses to about 46.1 µM), actives largely listed as inhibitors; 2.3% of 330,000 active; further: nearly all actives have a fitted effect of over 55% in size
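HEK293T cells expressing luciferase-tagged ELG1 (2,000/well) received 5-Fluorouridine plus compound or DMSO for 16 hr at 37 °C. Luciferase was read by ONE-Glo luminescence after 30 min at room temperature.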
IL1B secr inh: qHTS for Inhibitors of Inflammasome Signaling: IL-1-beta AlphaLISA Primary Screen; THP-1 LPS/ATP IL-1B secretion, AlphaLISA, 16 h; active compounds read low; 4.7% of 360,000 active; AID 743279, 2014; activity change, % at 57.5 µM; in the data active means activity change below about -50%; inconclusive means mostly about -30% to -49%
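THP-1 cells pretreated 1 hr with compounds (up to 57.5 uM final), then stimulated with LPS (250 ng/mL final) plus ATP (1.25 mM final); secreted IL-1B measured by AlphaLISA after 16 hr, decreased signal indicating inhibition.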
VP16 counter: VP16 counterscreen qHTS for inhibitors of ROR gamma transcriptional activity; Drosophila S2 Gal4-VP16 UAS-luciferase, luminescence, 20 h; Potency, µM (highest dose often 53.6 µM), usual class: inhibitors; 3.5% of 310,000 active; AID 2546, 2010;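 further: Gal4-VP16 expression switched on by copper sulfate through the metallothionein promoter; nearly all actives have a fitted effect of over 50% in size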
TDP1 cell CPT: qHTS for Inhibitors of human tyrosyl-DNA phosphodiesterase 1 (TDP1): qHTS in cells in presence of CPT | chicken DT40 Tdp1-/-;hTDP1 cells + 20 nM CPT, ATP luminescence, 48 h | Potency, µM (titrated, usually from 46.2 µM), hits mostly inhibitors | 12% of 420,000 active | AID 686979, 2013; further: nearly all actives have a fitted effect of over 55% in size
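Chicken DT40 Tdp1-/- cells complemented with human TDP1, 400 cells/well, exposed to compounds plus 20 nM camptothecin for at least 48 h at 37 C; viability read as ATP content by CellTiter-Glo luminescence.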
DT40 TDP1 no CPT: qHTS for Inhibitors of human tyrosyl-DNA phosphodiesterase 1 (TDP1): qHTS in cells in absence of CPT. DT40 Tdp1-/- hTDP1 cells, no CPT, ATP luminescence, 48 h. Potency, µM (series often up to 46.2 µM), actives largely listed as inhibitors. 15% of 420,000 active. AID 686978, 2013; further: nearly all actives have a fitted effect of over 55% in size
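DT40 Tdp1-/-;hTDP1 cells, no CPT (DMSO vehicle only), 400 cells/well; compounds pin-transferred; ≥48 hr, 37 °C; CellTiter-Glo 30 min RT dark, luminescence read.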
RORg inh: qHTS for inhibitors of ROR gamma transcriptional activity | Nuclear receptor ROR-gamma (Mus musculus), P51450 | AID 2551, 2010 | Drosophila S2 Gal4-RORgamma UAS-luciferase reporter, 20 h | Potency, µM (doses to about 53.6 µM), actives largely listed as inhibitors | 5.4% of 310,000 active; further: nearly all actives have a fitted effect of over 60% in size
Target sequence (P51450 whole entry, looked up, the tested form may be a part): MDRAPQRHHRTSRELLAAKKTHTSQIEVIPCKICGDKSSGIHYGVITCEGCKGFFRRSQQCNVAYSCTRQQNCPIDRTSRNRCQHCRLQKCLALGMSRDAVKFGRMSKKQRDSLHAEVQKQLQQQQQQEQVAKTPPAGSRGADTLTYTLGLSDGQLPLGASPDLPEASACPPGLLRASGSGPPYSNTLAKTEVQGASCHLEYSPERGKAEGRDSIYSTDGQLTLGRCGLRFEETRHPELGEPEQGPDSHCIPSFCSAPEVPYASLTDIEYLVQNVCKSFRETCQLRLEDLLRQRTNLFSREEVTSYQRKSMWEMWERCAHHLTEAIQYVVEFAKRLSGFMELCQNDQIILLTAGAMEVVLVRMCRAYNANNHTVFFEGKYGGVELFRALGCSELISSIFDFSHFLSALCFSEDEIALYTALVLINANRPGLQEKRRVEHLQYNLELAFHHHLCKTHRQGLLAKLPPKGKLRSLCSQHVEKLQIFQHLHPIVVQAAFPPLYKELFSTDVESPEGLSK
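Luciferase reporter read in Schneider cells carrying Gal4-RORγ (mouse) and UAS-Photinus luciferase; cells given compound 1 h before 700 uM copper sulfate induction, then incubated 20 h at ambient temperature.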
Large screens that a line does not name were inactive. A selection: hits, their analogues and other compounds. The true share with any hit is near 21%. Unless noted, the call rests on the fitted dose curve; in most records, active means well fitted curve in the direction sought with a large enough effect; inconclusive means small, poorly fitted or top-dose-only effect, or another doubt; inactive means no such curve, though single readings can be large; an effect the other way counts as inactive or inconclusive.

CCc1ccc(S(=O)(=O)c2nnn3c2nc(N(CC)Cc2ccccc2)c2cc(Cl)ccc23)cc1	TDP1 cell CPT 9.2µM, DT40 TDP1 no CPT 16µM (no result: ELG1 DNA repair, IL1B secr inh, VP16 counter, RORg inh)
COc1ccc(C(=O)Nc2ccccc2C(=O)Nc2ccccc2C(=O)O)cc1	TDP1 cell CPT 18µM, DT40 TDP1 no CPT 23µM
Cc1cc2cc(CCNC(=O)c3ccc(S(=O)(=O)N4CCCC4)cc3)c(=O)[nH]c2cc1C	ELG1 DNA repair inconclusive, TDP1 cell CPT 18µM, DT40 TDP1 no CPT 21µM
CNC(=O)C(=O)Nc1nc(C23CC4CC(CC(C4)C2)C3)cs1	ELG1 DNA repair inconclusive
O=C(Nc1ccc2c(c1)OCO2)C1Cc2c(-c3cccnc3)ccnc2O1 (stereo unspecified)	DT40 TDP1 no CPT inconclusive (no result: ELG1 DNA repair, VP16 counter, RORg inh)
CCCn1c(N)c(C(=O)NS(=O)(=O)c2ccc(C)cc2)c(=O)n(C)c1=O	ELG1 DNA repair 10µM, VP16 counter inconclusive, TDP1 cell CPT inconclusive, DT40 TDP1 no CPT inconclusive, RORg inh inconclusive
Cc1nn(-c2ccccc2)c(N)c1Sc1ccc([N+](=O)[O-])cc1	ELG1 DNA repair inconclusive, IL1B secr inh inconclusive, VP16 counter inconclusive, TDP1 cell CPT inconclusive, DT40 TDP1 no CPT 14.6µM, RORg inh inconclusive
C/C(=N\Nc1ncc(Cl)cc1Cl)c1ccc2c(c1)OCO2	ELG1 DNA repair inconclusive, VP16 counter inconclusive, RORg inh 7.1µM
COc1ccc([N+](=O)[O-])cc1C1NN=C(c2ccccc2O)S1 (stereo unspecified)	ELG1 DNA repair inconclusive, TDP1 cell CPT 3.66µM, DT40 TDP1 no CPT 3.26µM
COc1cc(CN2CC(=O)N(c3cccc(Cl)c3C)C2=S)cc(OC)c1OC	ELG1 DNA repair inconclusive, TDP1 cell CPT 23.1µM, DT40 TDP1 no CPT inconclusive
O=C(N/N=C/c1ccccn1)c1cc(C2CC2)nc2ccccc12	IL1B secr inh -102.1, VP16 counter 12.6µM, TDP1 cell CPT 23.1µM, DT40 TDP1 no CPT inconclusive, RORg inh 10µM
Cc1ccc(N2C(=O)C3C4C=CC(CNC(=S)Nc5ccc(Cl)cc5)(O4)C3C2=O)cc1 (stereo unspecified)	VP16 counter 3.2µM, TDP1 cell CPT inconclusive, DT40 TDP1 no CPT 23µM, RORg inh 7.1µM
COCCN(C(=O)Cn1nnc2ccccc21)C(C(=O)NC1CCCCC1)c1ccc(OC)cc1OC (stereo unspecified)	none
COC(=O)c1cccc(C23CC4(C2)[C@H](CN(C)[C@@H]4c2ccccc2)C3c2ccccc2)c1 (stereo partly specified)	TDP1 cell CPT 21µM, DT40 TDP1 no CPT 23µM
Cc1cc([N+](=O)[O-])ccc1NC(=S)NC1CCCC1	none
O=C(NC1CCCC1)c1cn(C2CCN(Cc3cccc4cccnc34)CC2)nn1	none (no result: ELG1 DNA repair, IL1B secr inh, VP16 counter, RORg inh)
Cc1cc(C)cc(Nc2nc(-c3ccc(S(=O)(=O)N4CCCC4)cc3)cs2)c1	ELG1 DNA repair 23.1µM, IL1B secr inh inconclusive, TDP1 cell CPT 8.2µM, DT40 TDP1 no CPT 7.31µM
COCCNc1nc(-c2ccccc2CN(C)C)nc2ccccc12	TDP1 cell CPT inconclusive, DT40 TDP1 no CPT 11.6µM (no result: ELG1 DNA repair, IL1B secr inh)
CN(C)CCNC(=S)Nc1ccc(Cl)cc1	none
COc1ccc(N=CC2=C(O)CC(c3ccccc3)CC2=O)c(OC)c1 (stereo unspecified)	ELG1 DNA repair inconclusive, TDP1 cell CPT 18µM, DT40 TDP1 no CPT 15µM
CCn1c(=O)cc(OCC(=O)N2CCN(c3ccc(C)cc3)C(C)C2)c2ccccc21 (stereo unspecified)	TDP1 cell CPT 7.3µM, DT40 TDP1 no CPT 6.5µM (no result: ELG1 DNA repair, IL1B secr inh, VP16 counter, RORg inh)
COc1ccccc1N(Cc1ccccc1)S(=O)(=O)c1cccc(C(=O)Nc2ncccc2C)c1	TDP1 cell CPT inconclusive, DT40 TDP1 no CPT inconclusive (no result: VP16 counter, RORg inh)
Cc1ccc(OCCSc2nc3ccccc3n2CCC(=O)O)c(C(C)C)c1	DT40 TDP1 no CPT inconclusive (no result: ELG1 DNA repair, VP16 counter, RORg inh)
Cc1ccc(N2CC(C(=O)OCC(=O)c3ccc([N+](=O)[O-])cc3)CC2=O)cc1 (stereo unspecified)	IL1B secr inh -74
COc1ccc2c(c1OC)C(=O)OC2N1C(=O)CC[C@H]1C(=O)Nc1ccc(F)cc1F (stereo partly specified)	none
COC(=O)CN1C(=O)[C@H]2[C@@H](/C=C/c3ccccc3)N3C(=O)CN(Cc4ccccc4)C(=O)[C@@]3(C)[C@H]2C1=O	none
